{"source": "PubChem BioAssay (Tox21)", "note": "Inconclusive results are not listed. Entries that show only a call come without a potency. A number with no mark means an inactive call. The source made the active and inactive calls. Calls follow the shape of the dose curve; as a rule, active = well fitted curve in the direction sought with a large enough effect in the repeat runs; inconclusive = weak or mixed curves; inactive = no such curve, though single readings can be large; an effect the other way counts as inactive or inconclusive. Also: nearly all actives have a fitted effect of over 50% in size."}
{"target": "Voltage-gated inwardly rectifying potassium channel KCNH2 (Homo sapiens) (UniProt Q12809)", "sequence (Q12809 whole entry, looked up)": "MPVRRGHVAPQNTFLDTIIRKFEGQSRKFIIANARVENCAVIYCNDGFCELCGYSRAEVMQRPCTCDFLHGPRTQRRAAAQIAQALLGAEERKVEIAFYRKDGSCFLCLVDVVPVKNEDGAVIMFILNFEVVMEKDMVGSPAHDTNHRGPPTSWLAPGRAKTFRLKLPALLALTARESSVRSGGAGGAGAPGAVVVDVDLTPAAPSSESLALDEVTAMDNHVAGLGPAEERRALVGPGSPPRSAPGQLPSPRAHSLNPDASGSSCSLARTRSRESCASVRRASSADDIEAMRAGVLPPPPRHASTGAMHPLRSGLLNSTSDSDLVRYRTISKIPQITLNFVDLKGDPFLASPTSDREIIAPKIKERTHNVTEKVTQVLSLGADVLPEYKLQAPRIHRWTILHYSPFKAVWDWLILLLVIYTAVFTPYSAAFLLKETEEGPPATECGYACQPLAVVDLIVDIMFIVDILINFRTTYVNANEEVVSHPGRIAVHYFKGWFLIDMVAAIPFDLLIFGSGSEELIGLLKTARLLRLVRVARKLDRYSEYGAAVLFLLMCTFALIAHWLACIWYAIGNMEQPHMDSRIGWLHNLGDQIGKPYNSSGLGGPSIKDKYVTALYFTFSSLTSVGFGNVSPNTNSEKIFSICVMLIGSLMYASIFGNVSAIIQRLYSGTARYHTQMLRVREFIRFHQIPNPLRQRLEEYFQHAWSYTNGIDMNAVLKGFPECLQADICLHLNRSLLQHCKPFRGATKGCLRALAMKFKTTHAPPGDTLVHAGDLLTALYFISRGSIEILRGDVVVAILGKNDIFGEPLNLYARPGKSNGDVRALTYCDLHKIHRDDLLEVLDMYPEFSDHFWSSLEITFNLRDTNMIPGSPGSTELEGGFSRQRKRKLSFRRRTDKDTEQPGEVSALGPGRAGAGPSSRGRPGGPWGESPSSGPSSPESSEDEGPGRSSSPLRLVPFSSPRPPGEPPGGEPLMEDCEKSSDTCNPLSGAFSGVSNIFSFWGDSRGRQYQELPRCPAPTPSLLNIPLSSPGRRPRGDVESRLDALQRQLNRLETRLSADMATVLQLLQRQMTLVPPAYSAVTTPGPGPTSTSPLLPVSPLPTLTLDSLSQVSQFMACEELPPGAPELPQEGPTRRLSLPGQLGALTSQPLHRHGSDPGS", "test": "Human Ether-a-go-go-Related Gene (hERG) channel small molecule antagonists: fluorescence cell-based qHTS assay (AID 1671200);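 also: hERG-expressing U2OS cells given a thallium stimulus after FluxOR II dye loading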", "settings": "hERG-U2OS cells, FluxOR thallium flux fluorescence; series mostly up to 76.8 µM", "summary_of_the_method": "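Thallium served as the potassium surrogate; its influx into dye-loaded U2OS cells carrying the channel was measured by fluorescence over 2 min.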"}
{"smiles": "O=C1NC(=O)c2cccc3cccc1c23", "Potency": "inactive"}
{"smiles": "SCCc1cnccn1", "Potency": "inactive"}
{"smiles": "CCCCCCC(CO)CCCC", "note": "(stereo not drawn)", "Potency": "inactive"}
{"smiles": "CCN(CC)CC(=O)Nc1c(C)cccc1C(=O)OC", "Potency": "inactive"}
{"smiles": "O=S(=O)(Cl)c1c(Cl)cccc1Cl", "Potency": "inactive"}
{"smiles": "CCC(CO)(CO)CO", "Potency": "inactive"}
{"smiles": "c1ccc(CNc2ncnc3c2ncn3C2CCCCO2)cc1", "note": "(stereo not drawn)", "Potency": "inactive"}
{"smiles": "CC(=O)C(C)=O", "Potency": "inactive"}
{"smiles": "COc1ccc(C)cc1", "Potency": "inactive"}
{"smiles": "CC(C)(C)CCCCCCOC(=O)c1ccccc1C(=O)OCCCCCCC(C)(C)C", "Potency": "inactive"}
{"smiles": "COC(OC)OC", "Potency": "inactive"}
{"smiles": "CC(=O)c1ccc[nH]1", "Potency": "inactive"}
{"smiles": "Cc1cccc(C)c1NC(=O)c1cc(S(N)(=O)=O)c(Cl)cc1O", "Potency": "inactive"}
{"smiles": "CCN(CC)c1cccc(O)c1", "Potency": "inactive"}
{"smiles": "O=C(O)CCC(=O)OC[C@@H](NC(=O)C(Cl)Cl)[C@H](O)c1ccc([N+](=O)[O-])cc1", "Potency": "inactive"}
{"smiles": "CC(C)(O)CCc1ccccc1", "Potency": "inactive"}
{"smiles": "CC1C(C)(C)C2=C(C(=O)CCC2)C1(C)C", "note": "(stereo not drawn)", "Potency": "inactive"}
{"smiles": "CCOC(=O)Oc1ccc(CCNC(=O)[C@H](CCSC)NC(C)=O)cc1OC(=O)OCC", "Potency": "inactive"}
{"smiles": "C[C@@H]1C[C@H]2[C@@H]3CCC4=CC(=O)C=C[C@]4(C)[C@@]3(F)[C@@H](O)C[C@]2(C)[C@@]1(O)C(=O)COP(=O)(O)O", "Potency": "inactive"}
{"smiles": "O=C1[C@@H]2[C@H]3CC[C@H](C3)[C@@H]2C(=O)N1CCCCN1CCN(c2ncccn2)CC1", "Potency": "inactive"}
{"smiles": "CC1=CC[C@@]23C[C@@H]1C(C)(C)[C@@H]2CC[C@H]3C", "Potency": "inactive"}
{"smiles": "CCCCCCCCCCCCCOC(=O)CCSCCC(=O)OCCCCCCCCCCCCC", "activity change, negative = inhibition": "-9.44% [at 15.8 µM]"}
{"smiles": "CC(=O)OCCC1CCCCC1", "Potency": "inactive"}
{"smiles": "COc1cc(NS(=O)(=O)c2ccc(N)cc2)nc(C)n1", "Potency": "inactive"}
{"smiles": "Nc1ccc(N=Nc2ccc(N)cc2)cc1", "Potency": "inactive"}
{"smiles": "Nc1c(Cl)cc(Cl)cc1[N+](=O)[O-]", "Potency": "inactive"}
{"smiles": "CCCCCCCCCCCSCC(=O)O", "Potency": "inactive"}
{"smiles": "C=CC(=O)NC(C)C", "Potency": "inactive"}
{"smiles": "FC(F)(F)C(F)(F)C(F)(F)C(F)(F)CCI", "Potency": "inactive"}
{"smiles": "C/C(C=O)=C\\c1ccccc1", "Potency": "inactive"}
{"smiles": "O=C(c1ccccc1)C1CCC1", "Potency": "inactive"}
{"smiles": "CCCCCCCC(=O)OCCCCCC", "Potency": "inactive"}
{"smiles": "CCOC(=O)c1ccc(NC(=O)CN2CCCCC2)cc1", "Potency": "inactive"}
{"smiles": "CC(CO)(CO)C(=O)O", "Potency": "inactive"}
{"smiles": "CCC(C)(C)C(=O)O", "Potency": "inactive"}
{"target": "Cytochrome P450 3A4 (Homo sapiens) (UniProt P08684)", "sequence (P08684 whole entry, looked up)": "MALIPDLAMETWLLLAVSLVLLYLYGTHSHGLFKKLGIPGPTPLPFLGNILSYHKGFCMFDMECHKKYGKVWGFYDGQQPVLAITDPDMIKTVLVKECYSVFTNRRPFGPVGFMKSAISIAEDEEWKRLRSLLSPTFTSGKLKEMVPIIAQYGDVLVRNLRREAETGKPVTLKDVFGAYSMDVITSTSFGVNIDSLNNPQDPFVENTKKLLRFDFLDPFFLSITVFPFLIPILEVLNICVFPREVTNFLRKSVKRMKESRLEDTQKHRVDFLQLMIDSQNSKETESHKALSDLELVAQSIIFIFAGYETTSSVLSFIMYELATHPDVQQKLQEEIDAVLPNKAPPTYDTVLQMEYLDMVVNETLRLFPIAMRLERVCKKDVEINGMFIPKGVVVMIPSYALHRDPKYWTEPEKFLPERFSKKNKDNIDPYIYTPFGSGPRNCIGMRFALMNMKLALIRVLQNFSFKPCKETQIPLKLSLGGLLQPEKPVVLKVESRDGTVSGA", "test": "Cytochrome P450 Family 3 Subfamily A Member 4 (CYP3A4) small molecule antagonists: luciferase reporter qHTS assay (AID 1671201); also: potency is read from the fitted curve at half-maximal effect", "settings": "P450-Glo CYP3A4 enzyme, luciferin luminescence, 1 h; series mostly up to 115 µM", "summary_of_the_method": "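Relative luminescence units after 20 min with luciferin detection reagent served as read-out. Beforehand, CYP3A4 turned over a proluciferin substrate for 1 h at room temperature with NADPH regeneration, following 10 min compound preincubation.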"}
{"smiles": "O=C1NC(=O)c2cccc3cccc1c23", "Potency": "inactive"}
{"smiles": "CCCCCCC(CO)CCCC", "note": "(stereo not drawn)", "Potency": "inactive"}
{"smiles": "CCN(CC)CC(=O)Nc1c(C)cccc1C(=O)OC", "Potency": "inactive"}
{"smiles": "O=S(=O)(Cl)c1c(Cl)cccc1Cl", "Potency": "inactive"}
{"smiles": "c1ccc(CNc2ncnc3c2ncn3C2CCCCO2)cc1", "note": "(stereo not drawn)", "Potency": "inactive"}
{"smiles": "CC1CCC(C(C)CS)CC1S", "note": "(stereo not drawn)", "Potency": "31.7 µM (active)"}
{"smiles": "CC(C)(C)CCCCCCOC(=O)c1ccccc1C(=O)OCCCCCCC(C)(C)C", "Potency": "inactive"}
{"smiles": "COC(OC)OC", "Potency": "inactive"}
{"smiles": "CC(=O)c1ccc[nH]1", "Potency": "inactive"}
{"smiles": "Cc1cccc(C)c1NC(=O)c1cc(S(N)(=O)=O)c(Cl)cc1O", "Potency": "inactive"}
{"smiles": "CCN(CC)c1cccc(O)c1", "Potency": "20.4 µM (active)"}
{"smiles": "CC(C)(O)CCc1ccccc1", "Potency": "inactive"}
{"smiles": "CC1C(C)(C)C2=C(C(=O)CCC2)C1(C)C", "note": "(stereo not drawn)", "Potency": "inactive"}
{"smiles": "C[C@@H]1C[C@H]2[C@@H]3CCC4=CC(=O)C=C[C@]4(C)[C@@]3(F)[C@@H](O)C[C@]2(C)[C@@]1(O)C(=O)COP(=O)(O)O", "Potency": "inactive"}
{"smiles": "CC1=CC[C@@]23C[C@@H]1C(C)(C)[C@@H]2CC[C@H]3C", "Potency": "79.6 µM (active)"}
{"smiles": "CC(=O)OCCC1CCCCC1", "Potency": "inactive"}
{"smiles": "COc1cc(NS(=O)(=O)c2ccc(N)cc2)nc(C)n1", "Potency": "inactive"}
{"smiles": "Nc1ccc(N=Nc2ccc(N)cc2)cc1", "Potency": "5.02 µM (active)"}
{"smiles": "Nc1c(Cl)cc(Cl)cc1[N+](=O)[O-]", "Potency": "inactive"}
{"smiles": "CCCCCCCCCCCSCC(=O)O", "Potency": "inactive"}
{"smiles": "C=CC(=O)NC(C)C", "Potency": "inactive"}
{"smiles": "FC(F)(F)C(F)(F)C(F)(F)C(F)(F)CCI", "Potency": "inactive"}
{"smiles": "C/C(C=O)=C\\c1ccccc1", "Potency": "inactive"}
{"smiles": "CCCCCCCC(=O)OCCCCCC", "Potency": "inactive"}
{"smiles": "CCOC(=O)c1ccc(NC(=O)CN2CCCCC2)cc1", "Potency": "inactive"}
{"smiles": "CCC(Cl)CC(Cl)C(Cl)C(Cl)C(Cl)C(C)Cl", "note": "(stereo not drawn)", "activity change, negative = inhibition": "36.6% [at 23.6 µM]"}
{"smiles": "CC(CO)(CO)C(=O)O", "Potency": "inactive"}
{"smiles": "CCC(C)(C)C(=O)O", "Potency": "inactive"}
